# Where “and” joins values, the source holds several entries; their conditions need not be identical. Identical values can stand only once. Values without a mark were called inactive. No rule for the calls is given here.
# Columns and labels:
# [1] = system: Aerobactin synthetase IucA (Klebsiella pneumoniae hvKP1); assay: Biochemical IucA enzyme inhibition primary screen of the Spectrum library (AID 1346200); conditions: malachite green pyrophosphate, A620, at 8 µM, active compounds read low;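 also: 100% = wells without compound and 0% = wells lacking enzyme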
# [2] = system: Aerobactin synthetase IucA (Klebsiella pneumoniae, hypervirulent); assay: IucA enzyme inhibition, biochemical, LOPAC library, absorbance readout (AID 1346212); conditions: IucA enzyme assay, absorbance (OD) readout; active compounds read low;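 tested at 8 µM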;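 also: 100% = no compound wells and 0% = no enzyme wells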
Compound,activity remaining [1],remaining activity [2]
CC(C)OC(=O)C(C)(C)Oc1ccc(C(=O)c2ccc(Cl)cc2)cc1,94.1%,108%
CCCCNC(=O)NS(=O)(=O)c1ccc(C)cc1,120%,95.4%
CC[N+](CC)(CC)CCOc1cccc(OCC[N+](CC)(CC)CC)c1OCC[N+](CC)(CC)CC,96.2%,111%
COc1ccc2[nH]cc(CCNC(C)=O)c2c1,111%,118%
CCCCS(=N)(=O)CCC(N)C(=O)O (stereo unspecified),102%,84.7%
OC(CCN1CCCCC1)(c1ccccc1)C1CC2C=CC1C2 (stereo unspecified),87.7%,116%
CN(C)CCCN1c2ccccc2CCc2ccccc21,107%,90.4%
CC/C(=C(\c1ccccc1)c1ccc(OCCN(C)C)cc1)c1ccccc1,118%,107%
CCCN(CCC)CCc1cccc2c1CC(=O)N2,98.7%,80.8%
NCCCS(=O)(=O)O,104%,111%
NCCc1cnc[nH]1,112%,112%
CCCN1C[C@H](CSC)C[C@@H]2c3cccc4[nH]cc(c34)C[C@H]21,120%,95.5%
O=C(/C=C/c1ccc(O)c(O)c1)OCCc1ccccc1,78.8%,105%
CC(CCc1ccccc1)NCC(O)c1ccc(O)c(C(N)=O)c1 (stereo unspecified),121%,112%
CC(C)NCC(O)c1cc(O)cc(O)c1 (stereo unspecified),126%,118%
CN1CCN(CC(=O)N2c3ccccc3C(=O)Nc3cccnc32)CC1,117%,94.6%
C#CCN(C)Cc1ccccc1,122%,80.8%
CC(C)(C(=O)O)c1ccc(C(O)CCCN2CCC(C(O)(c3ccccc3)c3ccccc3)CC2)cc1 (stereo unspecified),113%,107%
Cc1cn([C@H]2C[C@H](N=[N+]=[N-])[C@@H](CO)O2)c(=O)[nH]c1=O,114%,117%
CCN(CC)CCNC(=O)c1cc(Cl)c(N)cc1OC,88.1%,101%
CC1COc2c(N3CCN(C)CC3)c(F)cc3c(=O)c(C(=O)O)cn1c23 (stereo unspecified),92.3%,118%

Compound,activity remaining [1],remaining activity [2]
Nc1c2c(nc3ccccc13)CCCC2O (stereo unspecified),105%,101%
CC(C[N+](C)(C)C)OC(N)=O (stereo unspecified),116%,114%
O=C(O)c1cccnc1C(=O)O,89.1%,116%
CN(C)C(=O)Oc1ccc[n+](C)c1,93.4%,91.3%
CN(C)C(=O)Oc1cccc([N+](C)(C)C)c1,87.4%,120%
O=C(c1ccc(F)cc1)C1CCN(CCn2c(=O)[nH]c3ccccc3c2=O)CC1,120%,73.1%
Cc1scc2c1N(C(=O)CN1CCN(C)CC1)c1ccccc1NC2=O,117%,105%
CC(=O)Nc1nnc(S(N)(=O)=O)s1,103%,113%
Nc1ncn([C@@H]2O[C@H](CO)[C@@H](O)[C@H]2O)c(=O)n1,104%,112%
CN=C(N)NCCC[C@H](N)C(=O)O,116%,111%
N[C@@H](C(=O)N[C@@H]1C(=O)N2C(C(=O)O)=C(Cl)CS[C@H]12)c1ccccc1,103%,120%
Cc1ccc(Cl)c(Nc2ccccc2C(=O)O)c1Cl,93.4%,128%
Oc1cc(O)c2c(c1)O[C@H](c1ccc(O)c(O)c1)[C@@H](O)C2,93%,106%
Nc1nc2c(ncn2COCCO)c(=O)[nH]1,118%,120%
C=CCc1ccccc1OCC(O)CNC(C)C (stereo unspecified),110%,91.4%
O=C(CCCN1CC=C(n2c(=O)[nH]c3ccccc32)CC1)c1ccc(F)cc1,111%,98.7%
CCN(CC)CCCC(C)Nc1ccnc2cc(Cl)ccc12 (stereo unspecified),93%,122%
CCN(CC)CCOC(=O)c1ccc(N)cc1,105%,106%
Cc1ccccc1C(OCCN(C)C)c1ccccc1 (stereo unspecified),100%,117%
CN(C)CCCN1c2ccccc2CCc2ccc(Cl)cc21,111%,117%
O=c1ccc2ccc(O)c(O)c2o1,103%,116%

Compound,activity remaining [1],remaining activity [2]
CN1CCC(=C2c3ccccc3CC(=O)c3sccc32)CC1,100%,112%
C=Cc1c(C)c2cc3[nH]c(cc4nc(cc5nc(cc1[nH]2)C(C)=C5CCC(=O)O)C(CCC(=O)O)=C4C)c(C)c3C=C,97.5%,107%
NCCCNCCSP(=O)(O)O,113%,108%
COc1ccc(C2CNC(=O)C2)cc1OC1CCCC1 (stereo unspecified),120%,91.4%
NCCSSCCN,116%,117%
CC(C)COCC(CN(Cc1ccccc1)c1ccccc1)N1CCCC1 (stereo unspecified),126%,91.4%
NC(N)=NC(N)=Nc1ccccc1,123%,101%
CN1Cc2c(N)cccc2C(c2ccccc2)C1 (stereo unspecified),119%,109%
O=c1c(-c2ccc(O)cc2)coc2cc(O)ccc12,118%,99.6%
CCN(CC)CCOC(=O)C1(C2CCCCC2)CCCCC1,125%,92.7%
O=C1CC2(CCCC2)CC(=O)N1CCCCN1CCN(c2ncccn2)CC1,118%,111%
CCN(Cc1ccncc1)C(=O)C(CO)c1ccccc1 (stereo unspecified),98.9%,98.9%
CCO/C([O-])=N/c1c[n+](N2CCOCC2)no1,99.6%,128%
NC(=NCc1ccccc1)NC(=O)c1nc(Cl)c(N)nc1N,78.3%,94.8%
Cn1cnc2c1c(=O)[nH]c(=O)n2C,126%,97.1%
O=C1NC(=O)C(c2ccccc2)(c2ccccc2)N1,122%,124% and 101%
CN/C(=C\[N+](=O)[O-])NCCSCc1ccc(CN(C)C)o1,91.1%,101%
CC(C)NNC(=O)c1ccncc1,93.2%,128%
O=C(O)c1cc2cc(Cc3cccnc3)ccc2o1,121%,104%
O=C(C1CCCCC1)N1CC(=O)N2CCc3ccccc3C2C1 (stereo unspecified),123%,104%
NCCCCN,91.8%,94.5%

# Reference: PubChem BioAssay
